Screening results as filed in PubChem.
D2 antag = antagonizes the human D2 dopamine receptor | P14416 | HEK293 TREx D2 cells, calcium flux, dopamine EC80 | inhibition, % at 10 µM | hit rate 2% among 340,000 | AID 485344; in the data active means inhibition above about 30%; inactive means below that, where a call was filed; further: 0% is about no effect
Target sequence (P14416 whole entry, looked up): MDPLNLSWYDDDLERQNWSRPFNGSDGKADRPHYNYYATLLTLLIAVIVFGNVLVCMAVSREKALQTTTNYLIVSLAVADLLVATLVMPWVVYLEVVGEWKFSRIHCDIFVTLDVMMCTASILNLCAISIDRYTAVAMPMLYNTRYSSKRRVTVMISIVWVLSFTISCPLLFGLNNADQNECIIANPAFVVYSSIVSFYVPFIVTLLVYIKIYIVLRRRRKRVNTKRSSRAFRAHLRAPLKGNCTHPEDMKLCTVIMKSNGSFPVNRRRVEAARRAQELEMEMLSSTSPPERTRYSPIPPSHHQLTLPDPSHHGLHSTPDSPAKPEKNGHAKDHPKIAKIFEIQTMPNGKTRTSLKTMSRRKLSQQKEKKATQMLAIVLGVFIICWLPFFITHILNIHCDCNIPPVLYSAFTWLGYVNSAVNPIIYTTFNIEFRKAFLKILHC
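Measurement of antagonist activity uses fluorescent calcium dye in inducible HEK293 T-REx D2 cells: 10 s baseline, compound addition with 180 s read, EC80 dopamine addition with a further 180 s read.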
D2 PAM-1 = positively modulates the human D2 dopamine receptor allosterically | P14416 | HEK293 T-REx D2, calcium flux, EC20 dopamine potentiation | potentiation, % at 10 µM | hit rate 0.34% among 340,000 | AID 485347;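 active means potentiation over 3 SD above the plate norm, cut at about 30% in these data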; further: 0% is about no effect
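Calcium flux readout, no-wash dye, 1 read/s. Inducible HEK293 Trex D2 line, overnight 30 C. Compound alone 180 s (agonist flags), then EC20 dopamine, another 180 s to score potentiation.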
D2 ag-1 = D2 dopamine receptor (human) agonism. hit rate 0.53% among 340,000. activation, % at 2 µM. HEK293 T-REx D2 cells, calcium flux agonist mode;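 active means activation over 3 SD above normal in the single-dose calcium agonist read, cut at about 30% in these data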; further: 0% is about no effect
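Calcium-flux readout, 1 cycle/sec over 180 s following compound pin transfer, in inducible HEK293 Trex D2 cells (force-coupled); dopamine controls included. Positive calcium responses during this window marked compounds as potential agonists.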
D2 ag-2 = human D2 receptor agonism in beta-arrestin assay; P14416; DiscoveRx PathHunter D2 beta-arrestin, luminescence, 90 min; 100% = 57 uM dopamine signal; activation, % (concentration not given with the values); hit rate 0.084% among 360,000; in the data active means activation above about 40%
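Agonist mode: compounds alone added to overnight-plated D2 PathHunter cells for 90 min at 37 C, with 57 uM final dopamine (EC100) defining full response. Beta-arrestin recruitment detected by chemiluminescent reagent, read after 1 h at ambient temperature.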
D2 PAM-2 = human D2 receptor positive allosteric modulation; P14416; DiscoveRx D2 beta-arrestin cells, luminescence, 90 min; 100% = 57 uM dopamine signal; potentiation, % (test concentration not listed); hit rate 0.23% among 360,000; AID 624464; in the data active means potentiation above about 50%
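PathHunter D2 cells, attached overnight at 37 deg C, received compound in DMSO plus dopamine at EC20 (50 nM final) for 90 min at 37 deg C. Beta-arrestin recruitment was read as luminescence after 1 h with detection reagent at ambient temperature.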
Active calls of the source: *. Hits are enriched below; roughly 2.4% of the tested compounds scored in any of these assays.

`NC(=S)N=Nc1c(O)n(Cc2ccc(Br)cc2)c2ccccc12` gave D2 antag 0.9, D2 PAM-1 -3.1, D2 ag-1 0.0, D2 ag-2 -2.5 and D2 PAM-2 52.0*.
`COc1cccc(NC(=O)c2ccc3c(c2)CCCC3)c1` gave D2 antag -4.7, D2 PAM-1 -5.9, D2 ag-1 -0.2, D2 ag-2 -0.2 and D2 PAM-2 -20.4.
`CCc1noc(C)c1C(=O)NNC(=O)c1nn(C)c(=O)c2ccccc12` gave D2 antag 56.7*, D2 PAM-1 -6.2, D2 ag-1 0.1, D2 ag-2 -3.4 and D2 PAM-2 -1.5.
For N#C/C(=C/c1ccc(-c2ccc(S(N)(=O)=O)cc2)o1)C(=O)Nc1ccccc1 the results were D2 antag 3.5, D2 PAM-1 -6.7, D2 ag-1 -0.6, D2 ag-2 8.6 and D2 PAM-2 -2.0.
CSC1=NSC2=NC(=O)/C(=C/c3coc4ccc(O)cc4c3=O)C(=N)N12 was read as D2 antag -5.0, D2 PAM-1 1.1, D2 ag-1 48.4*, D2 ag-2 6.6 and D2 PAM-2 27.7.
C=CCn1c(C)cc(C(=O)COC(=O)/C=C/c2cccc(OC)c2)c1C was read as D2 antag 42.0*, D2 PAM-1 4.8, D2 ag-1 -2.0, D2 ag-2 -0.8 and D2 PAM-2 1.3.
`CCN(CC)CCN(C(=O)c1ccc2c(c1)CCCC2)c1nc2ccc(C)cc2s1` gave D2 antag 46.5*, D2 PAM-1 -22.3, D2 ag-1 -0.7, D2 ag-2 3.8 and D2 PAM-2 -24.9.
Oc1ccc(N=Cc2ccc(-c3cccs3)s2)cc1 was read as D2 antag -0.6, D2 PAM-1 8.5, D2 ag-1 0.0, D2 ag-2 11.9 and D2 PAM-2 56.5*.
Screening O=C(/C=C/c1cccc(Br)c1)NC1CCN(Cc2ccccc2)CC1 returned D2 antag 71.8*, D2 PAM-1 -25.1, D2 ag-1 0.9, D2 ag-2 -1.6 and D2 PAM-2 -23.5.
For Cc1ccc(NC(=O)c2oc3ccccc3c2NC(=O)C23CC4CC(CC(C4)C2)C3)cc1 the results were D2 PAM-1 3.9 and D2 ag-1 0.8.
For COc1ccc(C(=O)Nc2cc3c(oc2=O)CCCC3=O)cc1 the results were D2 antag 10.4, D2 PAM-1 44.2*, D2 ag-1 1.9, D2 ag-2 -5.7 and D2 PAM-2 -0.7.
For CCSc1ncc(Cl)c(C(=O)N(Cc2ccccc2Cl)C2CCS(=O)(=O)C2)n1 (stereo unspecified) the results were D2 PAM-1 6.8 and D2 ag-1 -0.4.
Screening COCCNC(=O)COc1cc(=O)n(C)c2ccccc12 returned D2 antag -17.7, D2 PAM-1 1.6, D2 ag-1 0.2, D2 ag-2 0.9 and D2 PAM-2 1.1.
Screening COc1ccc(CN(C)c2ccc(-c3nc(C)no3)cc2[N+](=O)[O-])cc1 returned D2 PAM-1 -0.1 and D2 ag-1 -0.7.
`COc1cccc(CNc2ccc([N+](=O)[O-])cc2C)c1` gave D2 antag -6.9, D2 PAM-1 0.2, D2 ag-1 -1.1, D2 ag-2 -4.1 and D2 PAM-2 -27.7.
`COc1ccc(C(c2nnnn2C2CCCCC2)N2CCN(c3ccc(OC)cc3)CC2)cc1` (stereo unspecified) gave D2 antag -8.0, D2 PAM-1 3.3, D2 ag-1 -0.5, D2 ag-2 -3.5 and D2 PAM-2 -21.0.
CCc1ccccc1NC(=O)NC1CC2CCC(C1)N2Cc1ccco1 (stereo unspecified) was read as D2 antag 32.3*, D2 PAM-1 -24.8, D2 ag-1 -0.4, D2 ag-2 -3.8 and D2 PAM-2 -32.7.
`O=C(c1cc2ccccc2oc1=O)N1CCN(Cc2ccc3c(c2)OCO3)CC1` gave D2 antag 1.2, D2 PAM-1 -8.4, D2 ag-1 0.3, D2 ag-2 0.1 and D2 PAM-2 -18.5.
CON(C)c1nc(Oc2ccc(=O)[nH]n2)nc(N(C)C)n1 was read as D2 antag -8.9, D2 PAM-1 45.4*, D2 ag-1 0.1, D2 ag-2 -1.2 and D2 PAM-2 -2.8.
`Cc1oc(-c2ccccc2)nc1CSc1nnc(C)n2c1cc1sccc12` gave D2 PAM-1 -1.7 and D2 ag-1 -0.3.
For CS(=O)(=O)N1CCCC(C(=O)N2CCN(c3cccc(Cl)c3)CC2)C1 (stereo unspecified) the results were D2 antag 31.2*, D2 PAM-1 5.9, D2 ag-1 0.6, D2 ag-2 4.4 and D2 PAM-2 2.1.
Screening CCOc1ccc(C(=O)N2CCN(C(=O)c3ccco3)CC2)cc1OCC returned D2 antag -2.6, D2 PAM-1 5.8, D2 ag-1 0.3, D2 ag-2 1.7 and D2 PAM-2 9.3.
CCc1ccc(S(=O)(=O)c2nnn3c2nc(N2CCOCC2)c2ccccc23)cc1 was read as D2 antag 2.6, D2 PAM-1 32.1*, D2 ag-1 -0.7, D2 ag-2 -5.5 and D2 PAM-2 -2.1.
For Cc1ccccc1N(CC(=O)O)S(C)(=O)=O the results were D2 antag 13.5, D2 PAM-1 30.8*, D2 ag-1 -0.2, D2 ag-2 -3.6 and D2 PAM-2 25.1.
Screening COc1cc2nc(/C=C/c3ccc(N(C)C)cc3)sc2cc1SC returned D2 antag 23.5, D2 PAM-1 -4.0, D2 ag-1 66.6*, D2 ag-2 -3.4 and D2 PAM-2 -7.6.
NC(=S)N=Nc1c(O)n(Cc2ccc(F)cc2)c2ccccc12 was read as D2 antag 19.4, D2 PAM-1 -0.5, D2 ag-1 -0.3, D2 ag-2 -1.0 and D2 PAM-2 -4.3.
For CCN1CCN(CCCN(Cc2ccco2)C(=S)Nc2cc(Cl)ccc2C)CC1 the results were D2 antag 42.3*, D2 PAM-1 -19.0, D2 ag-1 -1.6, D2 ag-2 -8.8 and D2 PAM-2 -13.8.
`O=C(c1ccc(F)cc1)C1CCN(CCn2c(=O)[nH]c3ccccc3c2=O)CC1` gave D2 antag 58.4*, D2 PAM-1 -21.4, D2 ag-1 0.5, D2 ag-2 -5.4 and D2 PAM-2 -36.8.
CC(=O)c1ccc(N2CCN(C(=O)CN3C(=O)NC4(CCCCC4)C3=O)CC2)c(F)c1 was read as D2 antag 30.7*, D2 PAM-1 -1.6, D2 ag-1 0.3, D2 ag-2 1.0 and D2 PAM-2 -1.2.
Screening Cn1cccc1/C=N/N1CCN(c2ccccn2)CC1 returned D2 antag 25.4, D2 PAM-1 -8.2, D2 ag-1 30.5*, D2 ag-2 4.3 and D2 PAM-2 -2.9.
`CCOc1ccc2[nH]c(=O)c(CN(CCO)C(c3nnnn3C3CCCCC3)C(C)C)cc2c1` (stereo unspecified) gave D2 antag 34.8*, D2 PAM-1 -5.2, D2 ag-1 0.3, D2 ag-2 2.4 and D2 PAM-2 8.8.
Screening CCOc1ccccc1NS(=O)(=O)c1c(-c2ccc(C)cc2)csc1C(=O)OC returned D2 PAM-1 7.3 and D2 ag-1 0.7.
Screening C=C(C)c1cccc(C(C)(C)NC(=O)N2CCCC2)c1 returned D2 antag -8.7, D2 PAM-1 13.3, D2 ag-1 -0.1, D2 ag-2 -2.4 and D2 PAM-2 -9.3.
